Reference: ChEMBL document CHEMBL4513216, “Probing the Open Global Health Chemical Diversity Library for Multistage-Active Starting Points for Next-Generation Antimalarials” (ACS Infect Dis, 2020)
About 8,600 (12%) of roughly 69,000 compounds showed an effect of 50% or more. This is one part of a sample in which strong results are shown more often than they occur.

Each molecule was assayed on Plasmodium berghei (assay: Screen against P. berghei liver stage (PbLuc), transformed with Luciferase, at 10uM). Details: tested at 10 uM.
Format: functional, HepG2

Row | Structure (SMILES) | INHIBITION [%]
1 | CN1CC(C(=O)NCCc2ccc3c(c2)OCO3)CC1=O (stereo unspecified) | 20
2 | Cc1[nH]c2ccc(CNc3cc(C#N)ccn3)cc2c1C | 16.9
3 | Cc1csc(N2CCCN(C(=O)CCNc3ncccn3)CC2)n1 | 7.12
4 | CCC(Nc1ccc(CCN2CCCCC2)cc1)C(N)=O (stereo unspecified) | 57.2
5 | O=S(=O)(Cc1c(F)cccc1F)NCCOc1cccnc1 | 42.4
6 | CC1CCCCN1c1nc2c(c(=O)[nH]1)CCN(Cc1ccccc1O)C2 (stereo unspecified) | 23.4
7 | CCN(CC)C(=O)Cn1cc(C(=O)NCCc2scnc2C)nn1 | 10.6
8 | Cc1nc(C)n(CC2CN(Cc3noc(C4CC4)n3)CCO2)n1 (stereo unspecified) | 16.8
9 | CC(Cc1ccco1)NC(=O)Nc1cnn(CC(N)=O)c1 (stereo unspecified) | 0.0932
10 | Cc1noc(C)c1C(=O)N1C[C@@H]2CC[C@H]1CN(c1cnccn1)C2 | -39.2
11 | CCOCC(=O)N1CCc2c(ncnc2N2CCOCC2)C1 | -68.2
12 | O=C(c1ccnc(N2CCOC(c3ccc(Cl)cc3)C2)c1)N1CCCC1 (stereo unspecified) | 73.5
13 | CC(=O)NC1CCN(c2cc(C3CCNCC3)ccn2)CC1 | 20.2
14 | Cc1nc(CN2CCC(c3nc4ccccc4n3C)CC2)co1 | 42.3
15 | O=C(c1ccnn1COc1ccc(Cl)cc1)N1CCCC1 | 1.45
16 | O=C(c1ccco1)N1CC(S(=O)(=O)c2ccc(Cl)cc2)C1 | 50.5
17 | Cc1ccc(CN2CCC3(CC2)CC(CC(=O)NC(C)C)CO3)s1 (stereo unspecified) | -62.7
18 | CN(C)CCN(C)C[C@@H]1CN(C(=O)NC2CCCC2)C[C@@H]1CO | 27.4
19 | CS(=O)(=O)N[C@H]1COC[C@@H]2CN(Cc3ccco3)C[C@@H]21 | -19.1
20 | Cc1cc(CN(Cc2ccccc2)CC(O)c2cccs2)on1 (stereo unspecified) | 30.3
21 | CC(=O)N1CCCN(Cc2csc(-c3ncccn3)n2)CC1 | 30.8
22 | Clc1cc(N2CCN3CCCCC3C2)nc2[nH]ccc12 (stereo unspecified) | 72.2

Row | Structure (SMILES) | INHIBITION [%]
23 | O=C(c1cc(C2CC2)[nH]n1)N1CCN(Cc2ccccc2)CC1 | -26.6
24 | CCc1ccccc1Nc1noc2c1CN(C(=O)C1CCCO1)CC2 (stereo unspecified) | -9.32
25 | c1coc(CN2C[C@@H]3CCCO[C@@H]3[C@H](N3CCCC3)C2)c1 | 24.5
26 | CNc1ncc(CN(C)c2nc(C3CCCC3)nc3c2cnn3C)cn1 | 24.7
27 | Cc1c(C(C)NC2CCOCC2)cnn1-c1ccc(F)cc1F (stereo unspecified) | 22.3
28 | O=C1CCC(C(=O)NCc2nncn2-c2ccccc2)CN1 (stereo unspecified) | 51
29 | Fc1ccccc1OCCN1CCCCC1Cn1cncn1 (stereo unspecified) | -29.1
30 | CCC(CC)NC(=O)c1cccnc1N1CCCC1c1ccccn1 (stereo unspecified) | 25.3
31 | c1ccc(C(CC2CN(Cc3c[nH]cn3)CCO2)c2ccccc2)cc1 (stereo unspecified) | 72.1
32 | CC1(C)CN(c2cc(C3CC3)ncn2)C[C@]1(C)O | -1.04
33 | Cc1noc(C)c1C(=O)N[C@@H]1CCC[C@@H](Oc2ccccc2)[C@@H]1O | 17.39
34 | CS(=O)(=O)N1CCC(Nc2ccnc3ccc(Cl)cc23)CC1 | -20.6
35 | CCN1CC2(CCN(C(=O)C(C)Oc3cccc(Cl)c3)CC2)OC1=O (stereo unspecified) | 14.9
36 | COC(=O)NCC(=O)N(C)Cc1csc(-c2cccs2)n1 | 49.2
37 | CN(C)CCn1c([C@@H]2CCCO2)cc2cccnc21 | 26.8
38 | COc1cc2nc3n(c(=O)c2cc1OC)CCN(C(C)=O)CC3 | 21
39 | Nc1cc(-c2ccc(C(=O)O)cc2O)c2cc[nH]c2n1 | 2.91
40 | O=C(Cc1cccs1)N1CCCC(CNS(=O)(=O)Cc2ccccc2)C1 (stereo unspecified) | 73.6
41 | Cc1cc(C(F)(F)F)nc(CNc2cc(C)nc3cc(C)nn23)n1 | 43.2
42 | Cc1nnc(N2CCCC2)c(C(N)=O)c1C | 6.24
43 | COCC1COCCC12CCN(CCc1ccccc1)CC2 (stereo unspecified) | 2.3
44 | CSc1ncc(CNC(C)c2cnn(-c3ccccc3)c2C)cn1 (stereo unspecified) | 36.7

Row | Structure (SMILES) | INHIBITION [%]
45 | CCN(c1ccc(C(=O)NCCCN2CCOCC2)cc1)S(=O)(=O)CC | -0.79
46 | CC(C)C1CN(c2ncccn2)CCC(=O)N1CC1CC1 (stereo unspecified) | 9.63
47 | Cc1ccc(NC(=O)C(C)n2ccc(C(F)(F)F)n2)nc1 (stereo unspecified) | 20.9
48 | Cn1cc(C(=O)NCc2cn3c(n2)CN(CC2CCOCC2)CC3)cn1 | 9.54
49 | Cc1ccc(CNC(=O)N2CCc3ccccc3C2CO)s1 (stereo unspecified) | 28.7
50 | Cc1nn(C)cc1C(C)Nc1ncnc2sccc12 (stereo unspecified) | 27.5
51 | CC(C)n1ncc2c1NC(=O)CC21C(=O)Nc2c(Cl)cc(Br)cc21 (stereo unspecified) | -23.7
52 | CC(C)Cc1cc(C(=O)N2CCC[C@H]2C(=O)N2CCOCC2)on1 | 68
53 | Cn1ccc2cc(C(=O)NC3CCS(=O)(=O)C3)ccc21 (stereo unspecified) | -42.5
54 | CC(C)c1cc(CN2CCC(N)CC2)on1 | 41.2
55 | O=C(c1ccncc1)N1CCN(Cc2cccnc2)c2ncccc2C1 | 7.53
56 | O=C(NC1CC1)c1cnc2n1CCCC2 | -40.6
57 | C[C@@H]1CN(CCOc2ccc(Cl)cc2)CC[C@@]1(O)C1CCOCC1 | -17.8
58 | CC(C)N(C)C(=O)c1ccc(CNc2ccncc2Cl)cc1 | 97.1
59 | FC(F)(F)c1ccnc(N2CCCN(Cc3ccccn3)CC2)n1 | -1.7
60 | Cc1nc(C)c(CC(=O)Nc2nnc(C)s2)c(=O)[nH]1 | 20.1
61 | COc1ccc(C(C)C)cc1C1CC(=O)NCc2nc(N(C)C)sc21 (stereo unspecified) | 52.2
62 | CN(Cc1cccc(-n2cccn2)c1)Cc1c[nH]cn1 | 35.05
63 | CCc1cc(-c2cc[nH]n2)nc(N2CCOCC2)n1 | 17.5
64 | CCS(=O)(=O)N1CCc2c(cccc2NC(=O)NCCO)C1 | 50.8
65 | N#CCCN(CCC#N)C(=O)CN(C1CC1)C1CCc2ccccc21 (stereo unspecified) | -40.5
66 | COc1ccccc1C(=O)N(C)Cc1nnc2ccccn12 | -81.1
